# Assay results from ChEMBL document CHEMBL1961873, “Compounds: GSK PKIS; Assays: Nanosyn kinase panel” (2012).
# How the values were obtained:
# [1] = test system: Epidermal growth factor receptor (Homo sapiens), P00533 [T790M]; settings: at 1 µM
# [2] = test system: Epidermal growth factor receptor (Homo sapiens), P00533 [L858R,T790M]; settings: at 0.1 µM
# [3] = test system: Epidermal growth factor receptor (Homo sapiens), P00533 [L858R,T790M]; settings: at 1 µM
# [4] = molecular target: Ephrin type-A receptor 2 (Homo sapiens) (UniProt P29317); settings: at 0.1 µM
# Chain of Ephrin type-A receptor 2 (Homo sapiens) (P29317 whole entry): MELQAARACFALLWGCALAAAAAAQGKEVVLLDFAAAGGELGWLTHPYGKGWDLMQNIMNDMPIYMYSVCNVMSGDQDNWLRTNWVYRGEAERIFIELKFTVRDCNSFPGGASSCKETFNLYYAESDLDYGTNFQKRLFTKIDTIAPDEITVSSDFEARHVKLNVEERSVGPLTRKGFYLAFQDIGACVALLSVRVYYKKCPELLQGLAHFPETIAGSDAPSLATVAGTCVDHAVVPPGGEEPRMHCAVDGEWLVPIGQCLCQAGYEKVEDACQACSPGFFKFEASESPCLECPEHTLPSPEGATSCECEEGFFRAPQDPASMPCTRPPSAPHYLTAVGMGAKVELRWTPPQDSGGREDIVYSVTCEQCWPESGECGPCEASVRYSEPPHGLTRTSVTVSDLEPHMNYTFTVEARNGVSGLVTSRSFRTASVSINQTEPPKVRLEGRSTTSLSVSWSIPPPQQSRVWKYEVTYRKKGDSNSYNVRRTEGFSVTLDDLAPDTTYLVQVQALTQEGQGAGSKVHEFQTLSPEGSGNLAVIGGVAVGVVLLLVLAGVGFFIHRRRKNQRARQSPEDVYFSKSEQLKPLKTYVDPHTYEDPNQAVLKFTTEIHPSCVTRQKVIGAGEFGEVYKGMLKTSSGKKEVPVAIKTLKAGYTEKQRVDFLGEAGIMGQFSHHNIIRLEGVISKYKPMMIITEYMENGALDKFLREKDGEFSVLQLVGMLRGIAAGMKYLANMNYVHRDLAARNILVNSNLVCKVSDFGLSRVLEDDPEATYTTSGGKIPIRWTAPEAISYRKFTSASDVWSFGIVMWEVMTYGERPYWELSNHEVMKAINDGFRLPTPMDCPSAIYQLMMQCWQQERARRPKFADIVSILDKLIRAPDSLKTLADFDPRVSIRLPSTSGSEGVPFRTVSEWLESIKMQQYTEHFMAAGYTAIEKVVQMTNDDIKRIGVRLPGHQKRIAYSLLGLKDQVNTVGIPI
# [5] = molecular target: Ephrin type-A receptor 2 (Homo sapiens) (UniProt P29317); settings: at 1 µM
# [6] = molecular target: T1, Ephrin type-A receptor 3 (Homo sapiens) (UniProt P29320); settings: at 0.1 µM
# T1 sequence (whole entry): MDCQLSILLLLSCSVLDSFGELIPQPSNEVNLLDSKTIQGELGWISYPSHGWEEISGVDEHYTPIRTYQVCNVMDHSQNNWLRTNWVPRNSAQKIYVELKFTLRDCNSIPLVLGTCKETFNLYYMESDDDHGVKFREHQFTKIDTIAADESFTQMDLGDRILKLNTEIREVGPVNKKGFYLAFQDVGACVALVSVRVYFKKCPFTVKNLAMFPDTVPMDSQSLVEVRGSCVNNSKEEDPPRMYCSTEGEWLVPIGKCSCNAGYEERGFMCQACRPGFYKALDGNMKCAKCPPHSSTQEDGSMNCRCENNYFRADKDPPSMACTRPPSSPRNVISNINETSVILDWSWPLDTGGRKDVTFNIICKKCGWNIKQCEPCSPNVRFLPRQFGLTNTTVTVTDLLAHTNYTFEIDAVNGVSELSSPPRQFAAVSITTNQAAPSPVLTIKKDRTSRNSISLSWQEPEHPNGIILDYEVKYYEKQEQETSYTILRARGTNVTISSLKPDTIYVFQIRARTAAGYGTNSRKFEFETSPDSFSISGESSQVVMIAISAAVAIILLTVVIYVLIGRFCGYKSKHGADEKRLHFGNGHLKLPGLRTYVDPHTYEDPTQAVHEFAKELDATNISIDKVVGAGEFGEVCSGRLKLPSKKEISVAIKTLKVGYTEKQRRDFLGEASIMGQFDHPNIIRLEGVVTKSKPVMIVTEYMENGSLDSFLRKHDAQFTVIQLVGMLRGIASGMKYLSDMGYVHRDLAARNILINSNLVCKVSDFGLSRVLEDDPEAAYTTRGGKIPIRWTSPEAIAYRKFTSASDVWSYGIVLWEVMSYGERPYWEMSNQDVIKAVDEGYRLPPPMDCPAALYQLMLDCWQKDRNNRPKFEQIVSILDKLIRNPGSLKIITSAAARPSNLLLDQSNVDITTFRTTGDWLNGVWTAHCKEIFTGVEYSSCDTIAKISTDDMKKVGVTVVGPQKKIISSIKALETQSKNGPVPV
# [7] = molecular target: T1, Ephrin type-A receptor 3 (Homo sapiens); settings: at 1 µM
# [8] = molecular target: Ephrin type-A receptor 4 (Homo sapiens) (UniProt P54764); settings: at 0.1 µM
# Chain of Ephrin type-A receptor 4 (Homo sapiens) (P54764 whole entry): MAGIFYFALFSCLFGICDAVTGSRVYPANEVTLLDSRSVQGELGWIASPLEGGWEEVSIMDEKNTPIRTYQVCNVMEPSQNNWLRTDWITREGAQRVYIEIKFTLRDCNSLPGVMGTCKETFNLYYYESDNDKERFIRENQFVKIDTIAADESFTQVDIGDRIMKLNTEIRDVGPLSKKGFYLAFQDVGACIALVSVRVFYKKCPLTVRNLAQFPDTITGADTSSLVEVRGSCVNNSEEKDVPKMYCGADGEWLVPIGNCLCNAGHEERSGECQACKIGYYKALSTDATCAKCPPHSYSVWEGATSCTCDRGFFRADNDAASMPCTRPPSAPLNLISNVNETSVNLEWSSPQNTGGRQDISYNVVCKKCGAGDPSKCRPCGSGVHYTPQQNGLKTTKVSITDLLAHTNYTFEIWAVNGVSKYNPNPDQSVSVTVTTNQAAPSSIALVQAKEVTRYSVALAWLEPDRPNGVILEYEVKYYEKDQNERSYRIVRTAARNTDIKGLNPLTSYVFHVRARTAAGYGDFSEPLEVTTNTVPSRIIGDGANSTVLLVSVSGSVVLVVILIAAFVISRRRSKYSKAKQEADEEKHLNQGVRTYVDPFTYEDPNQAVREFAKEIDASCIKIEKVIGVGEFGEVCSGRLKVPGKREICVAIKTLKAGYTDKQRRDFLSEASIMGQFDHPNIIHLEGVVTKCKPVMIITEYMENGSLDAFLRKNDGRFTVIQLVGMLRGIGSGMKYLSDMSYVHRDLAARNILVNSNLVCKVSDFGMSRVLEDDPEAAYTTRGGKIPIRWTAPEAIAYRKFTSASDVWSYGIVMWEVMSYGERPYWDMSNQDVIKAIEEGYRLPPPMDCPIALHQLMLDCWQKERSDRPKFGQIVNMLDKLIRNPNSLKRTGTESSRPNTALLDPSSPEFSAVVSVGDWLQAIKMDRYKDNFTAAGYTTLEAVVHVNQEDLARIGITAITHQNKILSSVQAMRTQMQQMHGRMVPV
# [9] = molecular target: Ephrin type-A receptor 4 (Homo sapiens) (UniProt P54764); settings: at 1 µM
# [10] = molecular target: T2, Ephrin type-B receptor 2 (Homo sapiens) (UniProt P29323); settings: at 0.1 µM
# T2 sequence (whole entry): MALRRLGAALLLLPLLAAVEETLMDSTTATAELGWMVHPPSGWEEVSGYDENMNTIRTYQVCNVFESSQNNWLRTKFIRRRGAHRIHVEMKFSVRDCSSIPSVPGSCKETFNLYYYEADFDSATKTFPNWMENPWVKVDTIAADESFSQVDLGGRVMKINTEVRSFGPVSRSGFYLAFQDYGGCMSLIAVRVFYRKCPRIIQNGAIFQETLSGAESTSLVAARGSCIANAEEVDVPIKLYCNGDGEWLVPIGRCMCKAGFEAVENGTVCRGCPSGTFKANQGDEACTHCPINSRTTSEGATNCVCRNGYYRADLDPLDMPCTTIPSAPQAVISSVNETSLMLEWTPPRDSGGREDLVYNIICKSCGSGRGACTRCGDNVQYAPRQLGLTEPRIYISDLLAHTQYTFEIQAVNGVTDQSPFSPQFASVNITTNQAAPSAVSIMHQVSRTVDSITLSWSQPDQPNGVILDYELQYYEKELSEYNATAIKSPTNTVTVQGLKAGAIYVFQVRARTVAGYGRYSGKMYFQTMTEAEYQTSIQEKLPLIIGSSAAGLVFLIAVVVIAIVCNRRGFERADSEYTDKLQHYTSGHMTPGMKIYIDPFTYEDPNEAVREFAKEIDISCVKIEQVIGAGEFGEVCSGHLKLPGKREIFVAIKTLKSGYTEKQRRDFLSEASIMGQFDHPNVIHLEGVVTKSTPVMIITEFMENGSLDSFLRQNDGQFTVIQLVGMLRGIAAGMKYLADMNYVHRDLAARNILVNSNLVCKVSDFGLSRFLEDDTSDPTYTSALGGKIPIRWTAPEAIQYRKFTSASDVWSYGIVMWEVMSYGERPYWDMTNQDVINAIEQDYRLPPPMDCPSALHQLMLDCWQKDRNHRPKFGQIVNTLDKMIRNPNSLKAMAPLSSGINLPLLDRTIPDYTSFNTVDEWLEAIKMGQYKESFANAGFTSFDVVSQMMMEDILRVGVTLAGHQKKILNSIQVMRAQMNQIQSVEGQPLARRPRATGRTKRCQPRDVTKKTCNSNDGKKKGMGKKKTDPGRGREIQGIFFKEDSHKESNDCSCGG
# [11] = molecular target: T2, Ephrin type-B receptor 2 (Homo sapiens); settings: at 1 µM
# [12] = molecular target: T3, Ephrin type-B receptor 3 (Homo sapiens) (UniProt P54753); settings: at 0.1 µM
# T3 sequence (whole entry): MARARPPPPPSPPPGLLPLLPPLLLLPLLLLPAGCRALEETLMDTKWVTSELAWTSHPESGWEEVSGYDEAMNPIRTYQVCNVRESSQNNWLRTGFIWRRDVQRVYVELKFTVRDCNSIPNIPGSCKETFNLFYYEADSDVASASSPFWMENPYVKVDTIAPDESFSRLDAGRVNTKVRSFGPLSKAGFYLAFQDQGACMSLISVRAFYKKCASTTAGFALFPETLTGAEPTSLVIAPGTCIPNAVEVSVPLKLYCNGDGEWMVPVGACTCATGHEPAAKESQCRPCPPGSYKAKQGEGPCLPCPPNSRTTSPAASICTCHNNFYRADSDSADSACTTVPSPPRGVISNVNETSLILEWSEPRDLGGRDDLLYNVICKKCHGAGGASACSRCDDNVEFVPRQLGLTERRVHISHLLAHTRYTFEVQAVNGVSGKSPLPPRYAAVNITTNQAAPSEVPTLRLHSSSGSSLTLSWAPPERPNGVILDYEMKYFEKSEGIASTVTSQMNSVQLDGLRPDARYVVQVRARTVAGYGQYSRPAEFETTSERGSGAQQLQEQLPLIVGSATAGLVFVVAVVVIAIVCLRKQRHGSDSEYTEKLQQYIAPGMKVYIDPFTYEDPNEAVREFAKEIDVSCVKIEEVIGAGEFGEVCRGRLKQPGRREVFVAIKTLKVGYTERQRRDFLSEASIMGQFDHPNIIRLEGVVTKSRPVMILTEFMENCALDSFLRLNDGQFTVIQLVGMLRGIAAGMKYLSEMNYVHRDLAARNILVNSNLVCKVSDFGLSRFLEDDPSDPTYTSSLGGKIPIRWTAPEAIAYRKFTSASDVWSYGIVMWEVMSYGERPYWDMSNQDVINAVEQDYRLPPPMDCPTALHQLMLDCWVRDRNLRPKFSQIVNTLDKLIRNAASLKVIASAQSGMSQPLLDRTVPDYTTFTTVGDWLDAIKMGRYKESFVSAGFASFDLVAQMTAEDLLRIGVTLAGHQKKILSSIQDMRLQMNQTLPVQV
# [13] = molecular target: T3, Ephrin type-B receptor 3 (Homo sapiens); settings: at 1 µM
# [14] = molecular target: T4, Ephrin type-B receptor 4 (Homo sapiens) (UniProt P54760); settings: at 0.1 µM
# T4 sequence (whole entry): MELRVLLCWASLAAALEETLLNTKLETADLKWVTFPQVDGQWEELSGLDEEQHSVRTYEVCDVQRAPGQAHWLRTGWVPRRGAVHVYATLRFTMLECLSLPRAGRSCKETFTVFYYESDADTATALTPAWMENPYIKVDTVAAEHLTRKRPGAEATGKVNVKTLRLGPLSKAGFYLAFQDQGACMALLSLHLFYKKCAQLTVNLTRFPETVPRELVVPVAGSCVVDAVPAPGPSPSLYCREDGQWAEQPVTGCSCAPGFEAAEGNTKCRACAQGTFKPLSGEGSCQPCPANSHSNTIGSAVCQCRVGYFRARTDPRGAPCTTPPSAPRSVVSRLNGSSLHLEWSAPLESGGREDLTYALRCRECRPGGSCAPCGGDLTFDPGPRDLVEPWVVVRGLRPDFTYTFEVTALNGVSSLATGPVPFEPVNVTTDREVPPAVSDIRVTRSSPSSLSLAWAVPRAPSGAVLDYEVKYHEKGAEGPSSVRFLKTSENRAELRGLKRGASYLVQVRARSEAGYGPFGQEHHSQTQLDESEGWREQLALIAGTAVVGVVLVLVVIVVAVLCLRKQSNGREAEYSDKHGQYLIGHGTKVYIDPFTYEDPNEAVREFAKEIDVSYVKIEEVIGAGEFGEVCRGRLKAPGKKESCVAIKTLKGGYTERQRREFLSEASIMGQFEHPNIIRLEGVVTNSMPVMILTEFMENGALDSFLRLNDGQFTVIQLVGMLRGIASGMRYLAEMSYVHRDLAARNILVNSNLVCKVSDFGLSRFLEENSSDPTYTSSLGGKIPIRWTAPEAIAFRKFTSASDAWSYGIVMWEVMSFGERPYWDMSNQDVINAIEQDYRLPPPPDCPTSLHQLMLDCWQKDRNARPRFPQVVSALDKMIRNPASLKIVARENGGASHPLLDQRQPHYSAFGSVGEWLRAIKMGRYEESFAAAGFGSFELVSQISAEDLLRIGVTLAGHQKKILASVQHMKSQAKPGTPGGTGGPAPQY
# [15] = molecular target: T4, Ephrin type-B receptor 4 (Homo sapiens); settings: at 1 µM
# [16] = molecular target: Receptor tyrosine-protein kinase erbB-2 (Homo sapiens) (UniProt P04626); settings: at 0.1 µM
# [17] = molecular target: Receptor tyrosine-protein kinase erbB-2 (Homo sapiens) (UniProt P04626); settings: at 1 µM
# [18] = molecular target: Receptor tyrosine-protein kinase erbB-4 (Homo sapiens) (UniProt Q15303); settings: at 0.1 µM
# Chain of Receptor tyrosine-protein kinase erbB-4 (Homo sapiens) (Q15303 whole entry): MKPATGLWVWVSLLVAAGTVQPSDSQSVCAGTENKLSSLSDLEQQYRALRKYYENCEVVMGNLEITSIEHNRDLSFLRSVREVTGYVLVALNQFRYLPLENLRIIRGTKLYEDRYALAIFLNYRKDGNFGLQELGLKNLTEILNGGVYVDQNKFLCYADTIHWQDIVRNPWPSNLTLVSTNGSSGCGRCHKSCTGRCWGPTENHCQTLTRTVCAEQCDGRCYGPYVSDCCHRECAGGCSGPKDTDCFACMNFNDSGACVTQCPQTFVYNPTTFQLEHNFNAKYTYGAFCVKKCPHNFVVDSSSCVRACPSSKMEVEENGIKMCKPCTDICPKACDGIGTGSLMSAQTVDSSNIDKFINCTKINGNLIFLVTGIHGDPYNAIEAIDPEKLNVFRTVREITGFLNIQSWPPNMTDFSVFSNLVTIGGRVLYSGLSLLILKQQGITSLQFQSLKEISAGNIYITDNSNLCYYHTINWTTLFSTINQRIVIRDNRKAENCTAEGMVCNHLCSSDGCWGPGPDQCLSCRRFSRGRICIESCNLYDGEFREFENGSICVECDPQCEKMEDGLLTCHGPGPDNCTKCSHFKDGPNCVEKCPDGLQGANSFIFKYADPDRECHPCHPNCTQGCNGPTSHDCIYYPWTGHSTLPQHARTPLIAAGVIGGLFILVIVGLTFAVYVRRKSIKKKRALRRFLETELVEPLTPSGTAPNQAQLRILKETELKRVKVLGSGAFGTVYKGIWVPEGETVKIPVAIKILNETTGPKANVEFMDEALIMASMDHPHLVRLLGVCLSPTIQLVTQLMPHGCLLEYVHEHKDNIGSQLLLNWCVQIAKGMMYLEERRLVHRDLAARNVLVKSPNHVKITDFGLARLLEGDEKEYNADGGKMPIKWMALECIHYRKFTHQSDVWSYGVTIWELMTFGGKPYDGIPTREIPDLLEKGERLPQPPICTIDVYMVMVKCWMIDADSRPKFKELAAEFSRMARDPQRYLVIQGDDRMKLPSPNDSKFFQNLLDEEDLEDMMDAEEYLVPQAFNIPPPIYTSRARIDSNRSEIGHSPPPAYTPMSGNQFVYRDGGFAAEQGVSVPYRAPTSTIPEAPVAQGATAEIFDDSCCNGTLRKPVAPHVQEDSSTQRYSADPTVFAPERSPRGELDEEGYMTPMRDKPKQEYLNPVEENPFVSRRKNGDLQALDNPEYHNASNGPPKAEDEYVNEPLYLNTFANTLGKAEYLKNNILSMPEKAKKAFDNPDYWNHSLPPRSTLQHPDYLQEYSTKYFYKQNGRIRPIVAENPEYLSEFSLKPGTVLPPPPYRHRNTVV
# [19] = molecular target: Receptor tyrosine-protein kinase erbB-4 (Homo sapiens) (UniProt Q15303); settings: at 1 µM
# [20] = molecular target: Tyrosine-protein kinase Fer (Homo sapiens) (UniProt P16591); settings: at 0.1 µM;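 note: reported figures are averaged percent inhibition of FER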
# Chain of Epidermal growth factor receptor (Homo sapiens), P00533 [T790M] (P00533 whole entry T790M): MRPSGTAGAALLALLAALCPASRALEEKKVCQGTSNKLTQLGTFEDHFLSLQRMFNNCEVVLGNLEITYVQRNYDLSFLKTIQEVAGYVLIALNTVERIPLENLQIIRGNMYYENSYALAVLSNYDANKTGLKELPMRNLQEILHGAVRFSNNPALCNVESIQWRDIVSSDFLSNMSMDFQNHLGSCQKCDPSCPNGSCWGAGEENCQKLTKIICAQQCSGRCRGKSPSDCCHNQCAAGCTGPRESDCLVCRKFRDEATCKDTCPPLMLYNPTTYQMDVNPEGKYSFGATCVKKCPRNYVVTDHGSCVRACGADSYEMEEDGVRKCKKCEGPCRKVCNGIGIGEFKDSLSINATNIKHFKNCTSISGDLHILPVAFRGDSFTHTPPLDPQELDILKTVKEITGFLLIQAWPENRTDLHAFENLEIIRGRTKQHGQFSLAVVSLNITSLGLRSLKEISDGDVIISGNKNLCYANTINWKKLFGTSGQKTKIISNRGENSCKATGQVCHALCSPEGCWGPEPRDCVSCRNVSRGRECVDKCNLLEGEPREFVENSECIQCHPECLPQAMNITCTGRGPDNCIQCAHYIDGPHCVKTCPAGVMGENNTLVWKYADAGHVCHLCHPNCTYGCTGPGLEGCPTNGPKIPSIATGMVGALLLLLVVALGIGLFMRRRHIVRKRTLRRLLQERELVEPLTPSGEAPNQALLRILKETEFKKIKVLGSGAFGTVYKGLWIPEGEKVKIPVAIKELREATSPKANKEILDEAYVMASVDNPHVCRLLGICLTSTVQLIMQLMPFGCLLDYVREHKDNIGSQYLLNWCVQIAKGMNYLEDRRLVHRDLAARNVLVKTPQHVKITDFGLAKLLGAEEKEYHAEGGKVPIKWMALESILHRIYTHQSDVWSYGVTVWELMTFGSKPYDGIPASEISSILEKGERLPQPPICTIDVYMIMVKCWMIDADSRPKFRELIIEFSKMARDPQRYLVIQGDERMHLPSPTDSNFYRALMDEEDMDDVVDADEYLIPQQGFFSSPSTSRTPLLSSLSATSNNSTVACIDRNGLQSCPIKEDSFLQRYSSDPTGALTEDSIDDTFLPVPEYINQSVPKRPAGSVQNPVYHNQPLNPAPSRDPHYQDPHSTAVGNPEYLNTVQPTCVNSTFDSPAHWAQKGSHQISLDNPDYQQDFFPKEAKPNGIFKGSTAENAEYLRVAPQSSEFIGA
SMILES,inhibition [1] [%],inhibition [2] [%],inhibition [3] [%],inhibition [4] [%],inhibition [5] [%],inhibition [6] [%],inhibition [7] [%],inhibition [8] [%],inhibition [9] [%],inhibition [10] [%],inhibition [11] [%],inhibition [12] [%],inhibition [13] [%],inhibition [14] [%],inhibition [15] [%],inhibition [16] [%],inhibition [17] [%],inhibition [18] [%],inhibition [19] [%],inhibition [20] [%]
CN(C)CCCNc1nccc(-c2c(-c3ccc(F)cc3)nn3cc(C(F)(F)F)ccc23)n1,-0.54,0.09,1.55,-2.91,-2.04,0.03,1.47,7,9,8.88,19.7,0.41,-0.85,-2.73,0.9,0.46,-1.57,0.88,-0.51,1.94
COc1cccc(-n2cnc3c(N/N=C/c4ccncc4)ncnc32)c1,5.78,-1.35,6.65,-0.82,0.55,-3.39,-0.79,3.18,25.6,2.42,16.2,-8.69,-4.51,-2.1,0.65,0.94,7.49,-3.73,2.45,4.18
CCS(=O)(=O)c1ccc(OC)c(Nc2ncc(-c3cccc(-c4ccccc4F)c3)o2)c1,0.84,3.32,5.25,-1.44,-0.56,-1.38,4.18,2.37,2.94,5.91,11.9,2.15,0.93,0.78,8.8,-0.34,2.22,5.89,15.2,0.83
O=C(Nc1n[nH]c2nc(-c3ccc(O)cc3)c(Br)cc12)C1CC1,5.37,6.72,8.16,4.79,24.2,8.45,14,15.2,39.2,11.9,37.8,9.61,5.92,7.91,28.8,2.58,4.82,14.9,22,3.43
Cc1ccc(C(=O)NC(C)C)cc1-c1ccc(C(=O)NCC2CC2)cc1,-3.61,-2.78,-0.98,-1.78,-2.07,-7.27,-6.99,-6.17,-6.72,-9.67,0.35,-7.05,-4.82,-0.32,-2.91,-5.52,-4.79,,,-1.9
CCc1cccc(CC)c1/C=C/c1cncc(C(=O)NC)c1,-0.11,1.59,4.31,3.59,2.3,2.96,2.85,5.38,5.6,7.22,11.1,3.73,2.63,1.12,1.84,0.13,-1.35,12.1,14.1,1.86
Cc1ccc(C(=O)NC2CCC2)cc1-c1ccc(C(=O)NCC2CC2)cc1,-0.05,0.49,1.53,0.5,0.07,2.96,4.24,4.02,0.68,6.98,2.05,3.94,1.11,1.02,3.17,3.5,8.52,16.7,17.7,4.2
